The full data set covers some 7,900 targets. This sample favours those with a hit. About 0.6% of all pairs of compound and target were hits. Values without a mark were called inactive.
Tests used:
Assay in all cases: log2 fold change, soluble protein after heating vs DMSO (PISA); higher = thermal stabilisation; K562 cells, 10 uM, 30 min; active = over 0.2 and 3.5 SD of the protein, either way, in both replicates (recomputed)
[1] = compound: C1=CC=C(C=C1)[C@H](COC2=CC3=C(C=C2)NC(=O)N3)NC(=O)C4=CC=CN(C4=O)CC5=CC(=C(C=C5)F)F
Method in brief: (§1)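 K562 cells at 2×10^6 cells/mL were given 10 μM compound for 30 min. Aliquots then went through 3 min of heating across 48°C-58°C, were pooled, and were extracted in PBS with 0.5% NP-40 at 4°C, and the supernatant after 21,000xg for 90 min was quantified by TMTpro 16plex LC-MS/MS with channel sums equalised. Thermal stability relative to control samples, from duplicates, is given as log2 fold change.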

[2] = compound: CC1=C(SC2=C1C(=N[C@H](C3=NN=C(N32)C)CC(=O)N)C4=CC=C(C=C4)Cl)C
Method in brief: as §1

[3] = compound: CC1=C2C(=CC=C1)N=C(N(C2=O)C3=CC=CC=C3C)CN4C=NC5=C(N=CN=C54)N
Method in brief: as §1

[4] = compound: Cc1sc2c(c1C)C(c1ccc(Cl)cc1)=N[C@@H](CC(=O)OC(C)(C)C)c1nnc(C)n1-2
Method in brief: as §1

[5] = compound: c1ccc([C@@H]2C[C@H]2NC2CCNCC2)cc1
Method in brief: as §1

Sequence of UniProt P49189 (P49189 whole entry, looked up): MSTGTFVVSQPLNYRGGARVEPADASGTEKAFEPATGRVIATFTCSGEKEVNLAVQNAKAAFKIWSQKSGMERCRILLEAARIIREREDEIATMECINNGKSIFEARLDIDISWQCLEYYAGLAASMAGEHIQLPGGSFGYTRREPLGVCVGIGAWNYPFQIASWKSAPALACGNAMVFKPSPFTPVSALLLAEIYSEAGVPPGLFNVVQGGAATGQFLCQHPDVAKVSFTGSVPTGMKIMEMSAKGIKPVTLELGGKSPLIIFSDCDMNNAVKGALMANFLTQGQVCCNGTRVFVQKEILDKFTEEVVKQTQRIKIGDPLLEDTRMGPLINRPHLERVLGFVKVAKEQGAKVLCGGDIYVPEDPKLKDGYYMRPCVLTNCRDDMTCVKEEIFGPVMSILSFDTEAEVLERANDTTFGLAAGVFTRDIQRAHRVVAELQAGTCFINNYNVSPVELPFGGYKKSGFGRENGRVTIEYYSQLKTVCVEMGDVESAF
Sequence of UniProt Q8N6H7 (Q8N6H7 whole entry, looked up): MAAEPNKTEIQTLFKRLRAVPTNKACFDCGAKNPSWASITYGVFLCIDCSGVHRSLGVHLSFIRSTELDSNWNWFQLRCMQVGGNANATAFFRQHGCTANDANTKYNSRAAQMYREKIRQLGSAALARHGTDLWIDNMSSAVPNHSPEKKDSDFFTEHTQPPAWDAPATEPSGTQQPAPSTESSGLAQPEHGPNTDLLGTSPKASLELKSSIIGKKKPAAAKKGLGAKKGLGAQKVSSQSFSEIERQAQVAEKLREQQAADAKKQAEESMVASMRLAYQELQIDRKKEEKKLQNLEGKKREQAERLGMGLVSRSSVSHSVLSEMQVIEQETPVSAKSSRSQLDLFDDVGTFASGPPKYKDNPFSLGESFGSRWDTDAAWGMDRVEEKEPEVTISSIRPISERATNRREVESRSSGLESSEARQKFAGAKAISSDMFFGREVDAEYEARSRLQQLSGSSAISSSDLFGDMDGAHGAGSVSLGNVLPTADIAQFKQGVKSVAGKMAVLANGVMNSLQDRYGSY
Sequence of UniProt P56211 (P56211 whole entry, looked up): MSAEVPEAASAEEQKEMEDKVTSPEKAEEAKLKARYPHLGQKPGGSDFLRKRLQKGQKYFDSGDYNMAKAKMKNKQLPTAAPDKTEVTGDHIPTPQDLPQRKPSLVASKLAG
Sequence of UniProt O43865 (O43865 whole entry, looked up): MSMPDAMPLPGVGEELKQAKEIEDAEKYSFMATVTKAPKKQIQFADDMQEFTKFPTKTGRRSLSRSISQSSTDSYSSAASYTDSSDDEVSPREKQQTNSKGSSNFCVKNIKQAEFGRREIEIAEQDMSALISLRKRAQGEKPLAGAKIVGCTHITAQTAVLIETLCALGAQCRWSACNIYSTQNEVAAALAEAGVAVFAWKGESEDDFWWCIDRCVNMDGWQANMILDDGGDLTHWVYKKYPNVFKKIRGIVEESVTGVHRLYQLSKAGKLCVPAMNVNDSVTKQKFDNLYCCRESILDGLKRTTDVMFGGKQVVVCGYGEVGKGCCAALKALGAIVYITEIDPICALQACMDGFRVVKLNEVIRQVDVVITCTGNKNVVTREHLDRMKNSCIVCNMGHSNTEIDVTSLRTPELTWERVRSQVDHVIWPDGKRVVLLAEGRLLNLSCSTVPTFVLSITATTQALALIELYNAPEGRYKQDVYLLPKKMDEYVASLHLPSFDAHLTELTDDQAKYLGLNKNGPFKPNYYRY
Sequence of UniProt P10398 (P10398 whole entry, looked up): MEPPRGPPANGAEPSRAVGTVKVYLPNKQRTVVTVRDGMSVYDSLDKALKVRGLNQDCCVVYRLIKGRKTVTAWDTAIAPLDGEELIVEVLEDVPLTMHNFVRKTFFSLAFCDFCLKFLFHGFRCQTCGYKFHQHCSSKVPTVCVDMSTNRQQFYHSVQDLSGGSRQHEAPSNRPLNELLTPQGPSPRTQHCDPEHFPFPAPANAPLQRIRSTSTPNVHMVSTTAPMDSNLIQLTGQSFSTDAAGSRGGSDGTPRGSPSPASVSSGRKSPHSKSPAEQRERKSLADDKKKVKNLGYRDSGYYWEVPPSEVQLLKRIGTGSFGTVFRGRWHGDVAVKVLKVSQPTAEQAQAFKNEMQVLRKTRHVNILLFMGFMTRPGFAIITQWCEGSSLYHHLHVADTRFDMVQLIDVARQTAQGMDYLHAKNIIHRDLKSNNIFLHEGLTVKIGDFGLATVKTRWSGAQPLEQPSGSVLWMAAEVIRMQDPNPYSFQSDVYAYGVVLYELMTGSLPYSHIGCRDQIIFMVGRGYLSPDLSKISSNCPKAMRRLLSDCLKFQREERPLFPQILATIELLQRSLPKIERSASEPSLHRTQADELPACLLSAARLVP
Sequence of UniProt Q6QNY0 (Q6QNY0 whole entry, looked up): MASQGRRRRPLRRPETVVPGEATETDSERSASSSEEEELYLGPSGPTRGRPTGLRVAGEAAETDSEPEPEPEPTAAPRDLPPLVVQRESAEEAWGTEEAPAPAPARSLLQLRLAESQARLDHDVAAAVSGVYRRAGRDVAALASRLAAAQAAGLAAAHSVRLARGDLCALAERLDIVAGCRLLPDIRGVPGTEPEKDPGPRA
Sequence of UniProt Q9H8Y5 (Q9H8Y5 whole entry, looked up): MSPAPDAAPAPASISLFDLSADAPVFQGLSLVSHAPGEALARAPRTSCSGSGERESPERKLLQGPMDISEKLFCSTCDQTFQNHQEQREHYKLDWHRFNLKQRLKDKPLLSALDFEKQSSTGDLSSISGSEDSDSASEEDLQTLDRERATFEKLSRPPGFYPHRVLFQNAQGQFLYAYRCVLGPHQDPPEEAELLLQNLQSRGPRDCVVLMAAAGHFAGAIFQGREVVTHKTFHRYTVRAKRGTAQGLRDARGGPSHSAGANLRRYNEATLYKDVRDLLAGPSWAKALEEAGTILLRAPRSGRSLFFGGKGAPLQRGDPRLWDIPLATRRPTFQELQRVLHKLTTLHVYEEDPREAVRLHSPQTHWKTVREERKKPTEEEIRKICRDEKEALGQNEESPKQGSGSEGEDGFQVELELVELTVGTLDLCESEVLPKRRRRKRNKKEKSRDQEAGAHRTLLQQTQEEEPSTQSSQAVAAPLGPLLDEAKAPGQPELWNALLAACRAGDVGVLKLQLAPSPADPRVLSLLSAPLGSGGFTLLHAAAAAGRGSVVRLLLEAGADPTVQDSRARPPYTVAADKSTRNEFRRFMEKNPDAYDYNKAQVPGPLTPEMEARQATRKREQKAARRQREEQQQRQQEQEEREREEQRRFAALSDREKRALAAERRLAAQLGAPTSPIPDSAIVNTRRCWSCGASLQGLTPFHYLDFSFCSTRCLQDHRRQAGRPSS
Sequence of UniProt Q9P287 (Q9P287 whole entry, looked up): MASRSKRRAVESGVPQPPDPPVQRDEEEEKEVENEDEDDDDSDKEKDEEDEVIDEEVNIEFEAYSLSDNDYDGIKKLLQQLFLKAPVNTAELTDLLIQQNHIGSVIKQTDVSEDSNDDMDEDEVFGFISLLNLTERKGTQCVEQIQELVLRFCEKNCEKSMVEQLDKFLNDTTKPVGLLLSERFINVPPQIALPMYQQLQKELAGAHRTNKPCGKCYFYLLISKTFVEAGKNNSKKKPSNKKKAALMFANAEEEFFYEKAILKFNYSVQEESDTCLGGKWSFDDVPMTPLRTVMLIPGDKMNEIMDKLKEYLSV
Sequence of UniProt Q9Y312 (Q9Y312 whole entry, looked up): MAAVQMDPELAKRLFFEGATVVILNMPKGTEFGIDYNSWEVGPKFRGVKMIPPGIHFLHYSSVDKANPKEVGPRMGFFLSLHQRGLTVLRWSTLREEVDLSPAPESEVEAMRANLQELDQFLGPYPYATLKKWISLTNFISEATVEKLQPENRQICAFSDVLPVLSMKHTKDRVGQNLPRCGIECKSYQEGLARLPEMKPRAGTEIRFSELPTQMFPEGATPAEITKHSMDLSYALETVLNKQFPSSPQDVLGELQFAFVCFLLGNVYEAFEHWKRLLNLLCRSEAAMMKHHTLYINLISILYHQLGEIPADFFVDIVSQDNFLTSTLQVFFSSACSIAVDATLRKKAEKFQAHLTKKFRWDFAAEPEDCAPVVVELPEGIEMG
Sequence of UniProt Q13825 (Q13825 whole entry, looked up): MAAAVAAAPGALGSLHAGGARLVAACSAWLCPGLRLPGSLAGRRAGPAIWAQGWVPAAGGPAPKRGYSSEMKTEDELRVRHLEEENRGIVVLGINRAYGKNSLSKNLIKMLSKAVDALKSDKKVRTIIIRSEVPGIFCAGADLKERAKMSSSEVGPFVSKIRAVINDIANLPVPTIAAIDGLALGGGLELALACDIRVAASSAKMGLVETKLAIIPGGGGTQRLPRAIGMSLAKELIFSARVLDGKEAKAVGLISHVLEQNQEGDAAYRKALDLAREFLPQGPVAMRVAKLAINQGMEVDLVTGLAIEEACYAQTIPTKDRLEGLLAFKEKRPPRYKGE
Sequence of UniProt Q15904 (Q15904 whole entry, looked up): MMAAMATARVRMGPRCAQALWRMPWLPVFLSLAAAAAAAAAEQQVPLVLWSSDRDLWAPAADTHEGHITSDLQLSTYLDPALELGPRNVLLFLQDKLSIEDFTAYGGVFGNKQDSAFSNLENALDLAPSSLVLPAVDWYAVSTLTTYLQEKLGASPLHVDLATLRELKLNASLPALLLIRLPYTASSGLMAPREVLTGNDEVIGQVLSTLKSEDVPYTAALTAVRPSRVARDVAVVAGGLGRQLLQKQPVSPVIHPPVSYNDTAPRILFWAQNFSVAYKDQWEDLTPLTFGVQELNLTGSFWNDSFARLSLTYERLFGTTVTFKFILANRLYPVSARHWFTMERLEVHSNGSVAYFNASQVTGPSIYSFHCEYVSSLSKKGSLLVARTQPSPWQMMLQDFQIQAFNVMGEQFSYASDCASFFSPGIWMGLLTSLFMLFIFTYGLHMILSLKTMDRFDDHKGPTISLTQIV
Sequence of UniProt Q96F25 (Q96F25 whole entry, looked up): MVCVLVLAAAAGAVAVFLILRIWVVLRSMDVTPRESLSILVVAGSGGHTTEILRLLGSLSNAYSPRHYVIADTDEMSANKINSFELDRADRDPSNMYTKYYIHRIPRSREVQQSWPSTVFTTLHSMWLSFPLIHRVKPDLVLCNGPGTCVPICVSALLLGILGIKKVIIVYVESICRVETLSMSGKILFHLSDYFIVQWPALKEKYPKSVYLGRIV

Row | Target | log2 fold change [1] | log2 fold change [2] | log2 fold change [3] | log2 fold change [4] | log2 fold change [5]
1 | ARL4A (UniProt P40617) | -0.027 | – | – | – | –
2 | ARFGAP2 (UniProt Q8N6H7) | -0.006 | 0.039 | 0.086 | -0.033 | 0.006
3 | ALKBH5 (UniProt Q6P6C2) | 0.065 | -0.002 | 0.085 | -0.024 | 0.028
4 | ATOX1 (UniProt O00244) | 0.033 | 0.124 | 0.101 | -0.153 | 0.008
5 | ALDH9A1 isoform 3 (UniProt P49189) | -0.007 | 0.029 | 0.019 | -0.019 | 0.028
6 | BLOC1S3 (UniProt Q6QNY0) | -0.048 | 0.084 | 0.088 | -0.113 | -0.06
7 | ACADVL isoform 3 (UniProt P49748) | 0.019 | 0.05 | 0.009 | -0.011 | -0.018
8 | ATP6V0A1 (UniProt Q93050) | 0.281 | – | – | – | –
9 | BPHL (UniProt Q86WA6) | -0.015 | 0.052 | 0.075 | 0.136 | -0.065
10 | AUH (UniProt Q13825) | 0.015 | 0.065 | -0.116 | -0.042 | -0.001
11 | ALG14 (UniProt Q96F25) | -0.008 | 0.019 | 0.241 | 0.051 | 0.006
12 | AAR2 (UniProt Q9Y312) | 0.024 | 0.08 | -0.053 | 0.069 | -0.012
13 | ADD2 isoform 9 (UniProt P35612) | 0.02 | – | – | – | –
14 | ARL1 (UniProt P40616) | -0.084 | 0.057 | 0.079 | -0.1 | -0.048
15 | ATP6AP1 (UniProt Q15904) | 0.014 | -0.069 | -0.009 | -0.055 | -0.022
16 | ATXN7L3 isoform 2 (UniProt Q14CW9) | -0.156 | – | – | – | –
17 | ARPP19 (UniProt P56211) | 0.003 | 0.021 | -0.076 | 0.031 | -0.007
18 | ANAPC2 (UniProt Q9UJX6) | -0.017 | 0.016 | -0.005 | 0.017 | -0.049
19 | BCCIP (UniProt Q9P287) | -0.044 | -0.018 | 0 | -0.037 | -0.062
20 | ARFRP1 (UniProt Q13795) | 0 | -0.066 | -0.03 | -0.021 | 0.029
21 | ALDH6A1 (UniProt Q02252) | 0.082 | 0.124 | 0.128 | -0.07 | 0.019
22 | AP2M1 (UniProt C9JTK4) | -0.113 | 0.083 | 0.131 | 0.136 | -0.076
23 | BRD4 (UniProt O60885) | -0.116 | 2.22 (active) | 0.141 | 1.99 (active) | 0.029
24 | AHCYL1 (UniProt O43865) | 0.057 | -0.004 | 0.014 | -0.03 | -0.037
25 | ARAF (UniProt P10398) | -0.05 | -0.003 | 0.178 | 0.022 | 0.027
26 | ANKZF1 (UniProt Q9H8Y5) | -0.113 | -0.037 | -0.01 | 0.15 | -0.008
27 | ARFIP1 isoform 2 (UniProt P53367) | 0.009 | – | – | – | –

— the supplement of paper PMC10849652
